Source: PubChem BioAssay AID1950 (The Scripps Research Institute Molecular Screening Center, 2009)
Among all 300,000 compounds or so, about 1,000 (0.33%) were called active. The list comes from a sample in which actives are over-represented; it also holds similar structures and randomly drawn compounds. A number with no mark means an inactive call. Rule as the data show it: active = inhibition above about 28%; inactive = the rest.

The compounds below were run on EBNA-1 (Epstein-Barr virus nuclear antigen 1), Human herpesvirus 4 (assay: blockers of EBV EBNA-1 binding to DNA – biochemical, fluorescence polarization, primary screen (AID 1950)). Details: EBNA-1 DNA binding, at 14.8 µM, hits give high values.

Compound	inhibition
CCCn1c2ccccc2c2cnn(CC(=O)NCCCN3CCCCC3CC)c(=O)c21 (stereo unspecified)	-11.4%
COc1cc(NC(=O)CN(C)S(=O)(=O)c2ccc3nc(C)sc3c2)cc(OC)c1	1.78%
CC(C)NC(=O)NC(=O)COC(=O)c1ccc(NC(=O)CC#N)cc1	8.39%
CN(C)CCOc1cccc(Br)c1	2.94%
CCCn1c(N)c(C(=O)CSc2nc3ccccc3c(=O)n2-c2ccc(OC)cc2)c(=O)[nH]c1=O	5.25%
COc1cc(OC)c(C(=O)NCc2ccc3c(c2)OCO3)cc1OC	-7.83%
Oc1cccc2ccc(/C=C/c3ccc(Br)s3)nc12	7.77%
Cc1ccc(-c2nc(SCC(=O)Nc3ccccc3OC(F)F)c3c(C)c(C(=O)O)sc3n2)cc1	29.7% (active)
CSCCC(NS(=O)(=O)c1ccc2c(c1)oc(=O)n2C)C(=O)NCc1ccccc1 (stereo unspecified)	1.42%
Cc1[nH]c(C)c(S(=O)(=O)N2CCC(C)CC2)c1C(=O)N1CCCC1	14.2%
O=C(COc1ccc(/C=N/NC(=O)c2ccc(O)cc2)cc1)Nc1ccc([N+](=O)[O-])cc1	52.6% (active)
C/C(=N\NC(=S)NCc1ccccc1)c1ccc(Cl)cc1	-0.89%
O=C(NC1CCCC1)C(c1ccccn1)N(C(=O)c1csnn1)C1CCCC1 (stereo unspecified)	2.45%
Cc1[nH]n(C(N)=S)c(=O)c1N=Nc1ccc(Cl)cc1Cl	27.7% (active)
COc1ccc(C(=O)OCC(=O)c2ccc(Cl)s2)c(OC)c1OC	-6.57%
COc1ccc(C23NCCN2C(=O)c2ccccc23)cc1 (stereo unspecified)	-4.33%
CCn1c(/C=C/Nc2ccccc2)[n+](CC)c2ccc(C(=O)OCC(F)(F)F)cc21	-1.72%
CCOc1[nH]n(-c2ccc(Cl)cc2)c(=O)c1C=Nc1ccc(O)cc1	36.6% (active)
CC(=O)c1c(C)[nH]c(C(=O)OCC(=O)Nc2sc3c(c2C#N)CCCC3)c1C	42.2% (active)
COc1ccc2nc(SCc3ccccc3)nc(C)c2c1	11.4%
COc1ccc(NC(=O)C2C3CCC(O3)C2C(=O)O)cc1OC (stereo unspecified)	5.36%
CCC1CCCCN1C(=O)CSc1nc2c(c(=O)n1C)SC(C)C2 (stereo unspecified)	-3.4%
NC(=O)Cn1nc([N+](=O)[O-])nc1Oc1ccc(Br)cc1	4.94%

Compound	inhibition
C/C(=N\N=C(N)N)c1ccc(Cl)cc1	39.1% (active)
CC/C(O)=C1\C(=O)CC(C)(C)CC1=NCCc1nc2ccccc2[nH]1	0.38%
O=C(N/N=C/c1ccc(O)cc1)/C(=C/c1ccc([N+](=O)[O-])cc1)NC(=O)c1ccccc1	11.3%
O=C(Cc1ccccc1)Nc1cccc(NC(=O)c2ccccc2)c1	-12.9%
COc1ccc([N+](=O)[O-])cc1NCC(=O)c1ccc(C)cc1	5.63%
COc1cc(Nc2nc3ccc(Cl)cc3n3cnnc23)cc(OC)c1OC	2.08%
CCOC(=O)C1=C(C)Nc2nc3ccccc3n2C1c1cccs1 (stereo unspecified)	3.55%
Cc1cccc(-n2c(=O)c3c(C)c(C)sc3n(CC(N)=O)c2=O)c1	-0.9%
COc1ccc(-c2nn(-c3ccccc3)cc2/C=C2/SC(=S)N(CCCC(=O)O)C2=O)c(C)c1	5.71%
CC(=O)N(C)c1ccc(NC(=O)C(F)(F)F)cc1	-11.5%
O=c1o[nH]c(-c2ccccc2)c1N=Nc1c(F)cccc1Cl	-1.23%
Cc1cccc(C(=O)Nc2ccc3c(c2)C(=O)N(CC(C)C)C3=O)c1	-2.99%
CCOc1ccc(CCNC(=O)COC(=O)c2ccc(F)c(S(=O)(=O)N3CCOCC3)c2)cc1OCC	-5.23%
CCC(=O)Nc1ccc(C(=O)Nc2ccc3c(c2)C(=O)N(CC2CCCO2)C3=O)cc1 (stereo unspecified)	57.9% (active)
CCc1c(C)nc2ncnn2c1N1CCC(C(=O)NCc2ccc3c(c2)OCO3)CC1	7.74%
O=C(CCCn1c(SCC(=O)c2ccc(F)cc2)nc2ccccc2c1=O)NCc1ccco1	37.8% (active)
Nc1cc(N)nc(SCc2cccc(F)c2)n1	-19.7%
CC(=O)Nc1ccc(S(=O)(=O)NCC(=O)OCc2cc(=O)oc3ccc4ccccc4c23)cc1	35.2% (active)
CCCCNC(=O)CCn1nc(-c2ccc(Cl)cc2)ccc1=O	-9.91%
O=C(Nc1ccc(C2CC2(Cl)Cl)cc1)c1cccc([N+](=O)[O-])c1 (stereo unspecified)	-4.52%
CC(=O)n1cc([C@@H]2C=C(C(=O)N3CCN(Cc4ccc5c(c4)OCO5)CC3)O[C@H](OCc3ccc(CO)cc3)C2)c2ccccc21	-9.33%
CC(C)CNC(=O)C(=O)Nc1ccc(N(C)C)cc1	-3.03%
CCOc1ccc(-c2cn(S(=O)(=O)c3cccc4nsnc34)nc2N)cc1	3.63%

Compound	inhibition
COc1ccc(S(=O)(=O)N2CCCCCC2)cc1C(=O)OCC(=O)Nc1cc(C)on1	-10.6%
Cc1ccc(NC(=O)CN(C)C(=O)Cn2nnc(-c3ccccc3)n2)cc1	-4.13%
COc1ccc(/C=C2\SC(=S)N(CCCC(=O)NC3CCCC3)C2=O)cc1OC	-4.95%
C/C(=N\OCC(=O)O)c1ccc(Cl)cc1	8.77%
COc1ccc(N(C)C(=O)C2CCN(S(=O)(=O)c3cccc4nsnc34)CC2)cc1	-5.5%
COc1cccc(-n2c(SCC(=O)c3c[nH]c4ccccc34)nc3ccccc3c2=O)c1	46.8% (active)
Cc1ccc(NS(=O)(=O)c2ccc3c(c2)n(C)c(=O)c(=O)n3C)c(C)c1	-9.29%
COc1ccc(C(C[N+](=O)[O-])n2nc(C)cc2C)cc1 (stereo unspecified)	11%
COc1ccc(C(=O)CSc2nnc(NC(=O)C3CC(=O)N(c4cccc(OC)c4)C3)s2)cc1 (stereo unspecified)	51.4% (active)
CCN(CC)c1ccc2oc(=O)c(C)nc2c1	110% (active)
O=C(Nc1cccc(NC(=O)c2ccc(Br)cc2)c1)c1ccccc1	28.3% (active)
O=C(OCC1OC(Oc2ccc(O)cc2)C(O)C(O)C1O)c1ccccc1 (stereo unspecified)	-9.05%
CCCn1nnnc1NCc1ccc(CC)cc1	10.3%
Cc1cc2oc(=O)cc(CN(C)Cc3ccc(OC(F)F)cc3)c2cc1Cl	2.59%
CC(Sc1nc2c([nH]c3ccccc32)c(=O)n1C)c1ccccc1 (stereo unspecified)	13.4%
COc1ccccc1C(=O)COC(=O)CNS(=O)(=O)c1ccc(NC(C)=O)cc1	0.54%
COC(=O)c1sc(NC(=O)c2ccc(OC)cc2OC)nc1C	5.25%
O=C(C1CCC1)N1CCc2cc(S(=O)(=O)NCc3cccnc3)ccc21	8.39%
COCCNc1cc(-c2ccccc2)nc2cc(-c3cccc(F)c3)nn12	-2.12%
CC(=O)N1CCCc2cc(S(=O)(=O)N3CCCC(C(=O)N4CCN(c5cccc(Cl)c5)CC4)C3)ccc21 (stereo unspecified)	-6.48%
C=CCNC(=S)/N=c1/ccccn1Cc1ccccc1	3.92%
COc1ccc(-c2cc(=O)oc3cc(OCC(=O)N(C)C4CCS(=O)(=O)C4)ccc23)cc1 (stereo unspecified)	-3.28%
CCOc1ccc(OCC)c(NC(=O)C(NS(=O)(=O)c2ccc3c(c2)oc(=O)n3C)C(C)C)c1 (stereo unspecified)	38% (active)

Compound	inhibition
CC(=O)NNC(=O)c1csc(Cc2c(Cl)sc3ccc(Cl)cc23)n1	-5.11%
COc1ccc(S(=O)(=O)NC(C)C(=O)N2CCCCCC2)cc1 (stereo unspecified)	2.58%
COc1ccc(CCn2c(NN=C3CCCC3)nc3c2c(=O)[nH]c(=O)n3C)cc1	1.13%
Cc1ccc2nc(-c3ccc(NC(=O)CN(C)S(=O)(=O)c4ccccc4)cc3)sc2c1	72.6% (active)
O=C(NNC(=O)c1cc2c(s1)CCCC2)c1ccccc1	6.96%
CC1CCCN(S(=O)(=O)c2ccc(-c3ccc(=O)[nH]n3)o2)C1 (stereo unspecified)	-20.5%
CCc1ccc(NC(=O)Nc2ccncc2)cc1	-0.73%
CCN(CC)S(=O)(=O)c1ccc(NC(=O)CN(c2cccc(F)c2)S(C)(=O)=O)cc1	-22.3%
COc1ccc(-c2nonc2NC(=O)c2oc3ccc(F)cc3c2C)cc1OC	34.8% (active)
CC(=O)Nc1ccc(S(=O)(=O)Nc2nccc(/C=C/c3ccccc3F)n2)cc1	3.71%
COc1ccc(C(C(=O)NC2CCCC2)N(CCCO)C(=O)Cn2nnc(-c3ccc(C)o3)n2)cc1 (stereo unspecified)	-26.3%
O=C(CN1CCSCC1)N/N=C/c1ccc(F)cc1	10.8%
CCOc1ccc(C(=O)NC(=S)Nc2ccc(N3CCOCC3)c(Cl)c2)cc1[N+](=O)[O-]	7.49%
Cc1cccc(NC(=O)NC2(C)CCS(=O)(=O)C2)c1 (stereo unspecified)	-12.1%
Cc1cc(OCC(=O)NCC(O)c2ccccc2)c2c(C)c(C)c(=O)oc2c1 (stereo unspecified)	3.74%
Oc1ccccc1CNc1ncc(Br)cc1Br	-8.83%
O=C(CCS(=O)(=O)c1ccccc1)NC1CCCC1	-3.67%
COc1ccc(S(=O)(=O)Nc2ccc(S(=O)(=O)N3CCCCC3)cc2)cc1OC	-12.3%
Cc1cc(=O)oc2cc(OCC(=O)Nc3nnc(C4CC4)s3)ccc12	7.9%
O=C(NCCOc1cccnc1)c1ccc(OC2CCN(Cc3ccccn3)CC2)cc1	6.33%
O=C(N/N=C/c1sc(N2CCCCC2)nc1-c1cccs1)c1cccnc1	-5.56%
Cc1cccc(NC(=O)Cn2c(=O)n(Cc3ccccc3)c(=O)c3c(C)c(C)sc32)c1	79.6% (active)
